This is a sample that favours compounds with a hit; in the whole collection about 17% have one here.
TDP1 cell CPT: qHTS for Inhibitors of human tyrosyl-DNA phosphodiesterase 1 (TDP1): qHTS in cells in presence of CPT | chicken DT40 Tdp1-/-;hTDP1 cells + 20 nM CPT, ATP luminescence, 48 h | Potency, µM (top dose mostly 46.2 µM), inactives show top-dose activity change, negative = growth inhibition, actives largely listed as inhibitors | 12% of 420,000 active; also: % is scaled to controls: 0 for no effect and ±100 for the full control effect; nearly all actives have a fitted effect of over 55% in size
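Cell growth measured by CellTiter-Glo luminescence after a minimum 48 h, 37 C compound exposure with 20 nM CPT in Tdp1-knockout DT40 cells stably expressing hTDP1, seeded 400/well; qHTS titration format.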
HepG2 viability: qHTS for Inhibitors of TGF-b: Cytotox Counterscreen | HepG2 CAGA-GFP viability, ATP luminescence, 18 h | Potency, µM (series often up to 46.1 µM), for the others: top-dose activity change, negative = cytotoxicity, actives largely listed as cytotoxic | 0.76% of 410,000 active | AID 588856, 2011
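CellTiter-Glo luminescence gave cytotoxicity after 18 hours at 37 degrees C. The cells were HepG2 CAGA-GFP in 1% FBS DMEM, stimulated with 500 pg/mL TGF-beta after compound addition. %Activity was normalised to no-cell wells (complete cell-killing) and DMSO (no toxicity), and curves were fitted and classified.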
HT1080NT lethal: qHTS for induction of synthetic lethality in tumor cells producing 2HG: qHTS for the HT-1080-NT fibrosarcoma cell line | HT-1080-NT fibrosarcoma viability, CellTiter-Glo ATP luminescence, 48 h | Potency, µM (doses to about 46.1 µM), without a hit: at the top dose activity, negative = less viability, hits mostly cytotoxic | 1.6% of 360,000 active;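 also: NT is the 2HG producing partner of a matched IDH1 knockdown line; 0% = DMSO-treated cells and -100% = media-only wells without cells; nearly all actives have a fitted effect of over 55% in size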
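Toxicity toward the 2HG-producing NT line was scored as %Activity, normalised to DMSO and no-cell wells, from CellTiter-Glo luminescence after 48 hours' treatment.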
HT1080 IDH1KD tx: qHTS for induction of synthetic lethality in tumor cells producing 2HG: qHTS for the HT-1080-IDH1KD cell line. HT-1080 IDH1 knockdown viability, ATP luminescence, 48 h. Potency, µM (top dose mostly 46.1 µM), for the others: at the top dose activity, negative = toxicity, actives largely listed as cytotoxic. 2% of 360,000 active;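 also: 0% = DMSO wells and -100% = cell-free medium wells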
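Viability of IDH1-knockdown HT-1080 fibrosarcoma cells was assessed by CellTiter-Glo after 48 h at 37 °C with titrated compound; concentration-effect curves were classified by fit quality and response size.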
TGFb SMAD3 inh: qHTS for Inhibitors of TGF-b | HepG2 CAGA-GFP TGF-b/SMAD3 reporter, GFP fluorescence, 18 h; TGF-beta stimulated, 500 pg/mL final | Potency, µM (doses to about 46.1 µM), inactives show top-dose activity, negative = inhibition, actives largely listed as inhibitors | 1.2% of 410,000 active | AID 588855, 2011; also: % is scaled to controls: 0 for no effect and ±100 for the full control effect; nearly all actives have a fitted effect of over 65% in size
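GFP signal (ex488/em500-530) from TGF-beta-stimulated HEPG2 CAGA-GFP cells, 500 pg/mL final, 18 h at 37 degrees C in DMEM plus 1% FBS, normalized to unstimulated and DMSO-stimulated controls.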
DT40 TDP1 no CPT: qHTS for Inhibitors of human tyrosyl-DNA phosphodiesterase 1 (TDP1): qHTS in cells in absence of CPT; DT40 Tdp1-/- hTDP1 cells, no CPT, ATP luminescence, 48 h; 15% of 420,000 active; Potency, µM (highest dose often 46.2 µM), without a hit: at the top dose activity change, negative = growth inhibition, hits mostly inhibitors; AID 686978, 2013; also: % is scaled to controls: 0 for no effect and ±100 for the full control effect; nearly all actives have a fitted effect of over 55% in size
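Growth of hTDP1-complemented DT40 Tdp1-knockout cells is measured by ATP luminescence after at least 48 hr compound exposure at 37 °C, with DMSO substituting for the 20 nM CPT used in the parallel screen.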
* = called active by the depositor. Calls follow the shape of the dose curve; as a rule, active = well fitted curve in the direction sought with a large enough effect; inconclusive = small, poorly fitted or top-dose-only effect, or another doubt; inactive = no such curve, though single readings can be large; an effect the other way counts as inactive or inconclusive. Potency is read from the fitted curve at half-maximal effect.

For COCCN(C(=O)COC(=O)C1CCCCC1)c1c(N)n(Cc2ccccc2)c(=O)[nH]c1=O the results were TDP1 cell CPT 1.9%, HepG2 viability -24.3%, HT1080NT lethal 1.2%, HT1080 IDH1KD tx 0.7%, TGFb SMAD3 inh -7.5% and DT40 TDP1 no CPT 11.5%.
`COc1cccc(N2CCN(C(=O)c3ccc(OC)c(S(=O)(=O)NC4CC4)c3)CC2)c1` gave TDP1 cell CPT inconclusive, HepG2 viability -47.7%, HT1080NT lethal -19.1%, HT1080 IDH1KD tx -11.6%, TGFb SMAD3 inh 8.5% and DT40 TDP1 no CPT 16.4µM*.
For CCN(CC)C(=O)C1CCN(c2ncnc3c2cnn3-c2ccc(C)cc2C)CC1 the results were TDP1 cell CPT inconclusive, HepG2 viability 12.8%, HT1080NT lethal -11.3%, HT1080 IDH1KD tx -2.2%, TGFb SMAD3 inh 15.3% and DT40 TDP1 no CPT 20.6µM*.
For CC(=O)CCC(=O)CNC(=O)CC[C@H]1O[C@@H](n2ccc(=O)[nH]c2=O)[C@H](O)[C@@H]1O the results were TDP1 cell CPT -3.0%, HepG2 viability -23.9%, HT1080NT lethal 5.7%, HT1080 IDH1KD tx 20.1%, TGFb SMAD3 inh 5.8% and DT40 TDP1 no CPT -4.2%.
COc1cccc(CNC(=O)c2cc3c(c(-c4cccc(-c5cccc(C#N)c5)c4)n2)[C@H](CCO)N(S(=O)C(C)(C)C)C3)c1 (some centres undefined) was read as TDP1 cell CPT inconclusive, HepG2 viability 1.8%, HT1080NT lethal 7.3%, HT1080 IDH1KD tx 7.6%, TGFb SMAD3 inh inconclusive and DT40 TDP1 no CPT 14.6µM*.
`COc1ccc(C(=O)C23CC4CC(C2)CC(C(=O)c2ccc(OC)cc2)(C4)C3)cc1` gave TDP1 cell CPT inconclusive, HepG2 viability 1.9%, HT1080NT lethal 1.6%, HT1080 IDH1KD tx 0.4%, TGFb SMAD3 inh 14.3% and DT40 TDP1 no CPT 16.4µM*.
For Cc1cc(C(=O)COc2ccccc2Cl)c(C)n1-c1ccc2c(c1)OCO2 the results were TDP1 cell CPT inconclusive, HepG2 viability -1.3%, HT1080NT lethal -6.2%, HT1080 IDH1KD tx -16.2%, TGFb SMAD3 inh -22.8% and DT40 TDP1 no CPT 6.51µM*.
`CCc1nnc(NC(=O)CSc2nc3c([nH]c4ccccc43)c(=O)n2-c2ccc(Cl)cc2)s1` gave TDP1 cell CPT -26.9%, HepG2 viability -28.5%, TGFb SMAD3 inh -27.3% and DT40 TDP1 no CPT -23.0%.
CCOC(=O)c1[nH]c2ccc(F)cc2c1NC(=O)Nc1ccccc1OC was read as TDP1 cell CPT -12.8%, HepG2 viability -2.4%, HT1080NT lethal -6.7%, HT1080 IDH1KD tx -27.7%, TGFb SMAD3 inh 5.7% and DT40 TDP1 no CPT inconclusive.
CCc1ccc(CNC(=O)Cn2nc(C)c3nn(-c4ccc(Cl)cc4)c(C)c3c2=O)cc1 was read as TDP1 cell CPT inconclusive, HepG2 viability -2.2%, TGFb SMAD3 inh 0.0% and DT40 TDP1 no CPT inconclusive.
Screening O=C(CN1C(=O)c2ccccc2S1(=O)=O)Nc1cc(S(=O)(=O)N2CCOCC2)ccc1N1CCOCC1 returned TDP1 cell CPT -3.9%, HepG2 viability 5.8%, TGFb SMAD3 inh 18.2% and DT40 TDP1 no CPT -5.9%.
Cc1ccc2nc(NC(=O)CN(C)S(=O)(=O)c3ccc(Br)s3)sc2c1 was read as TDP1 cell CPT inconclusive, HepG2 viability 4.1%, HT1080NT lethal inconclusive, HT1080 IDH1KD tx -23.0%, TGFb SMAD3 inh inconclusive and DT40 TDP1 no CPT inconclusive.
